Assay outcomes from PubChem BioAssay.
This is one part of a sample in which hits are shown more often than they occur.
PRC2 inh = inhibitors of human EZH2/PRC2 methyltransferase. Q15910. PRC2 H3K27 methylation, DELFIA TRF, 1 h. inhibition, % at 12.5 µM. 57,000 tested, 0.35% active;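 active = mean inhibition of replicates at least 50% and every single replicate also reaching 50%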;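 note: dimethyl H3K27 on biotinylated H3 21-44 peptide detected by antibody; plate controls were median neutral control wells for no effect and median positive control wells for full effect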
The depositor's hits bear a star.

SMILES | PRC2 inh
CO[C@@H]1CN(C)C(=O)c2ccc(NC(=O)c3ccc4c(c3)OCO4)cc2OC[C@@H](C)N(CC2CC2)C[C@H]1C | -9
Cc1cc(-c2ccc(N=Nc3cc(S(=O)(=O)O)c4ccccc4c3N)c(C)c2)ccc1N=Nc1cc(S(=O)(=O)O)c2ccccc2c1N | 99*
COc1cc(O)c2c(c1)OC(c1ccc(O)cc1)CC2=O (stereo not given) | -4
C=CCNC(=O)[C@@H]1[C@H]2C(=O)O[C@H](c3ccccc3)[C@H](c3ccccc3)N2[C@H](c2ccccc2OCCO)[C@@]12C(=O)Nc1ccc(C#Cc3ccc(OC)cc3)cc12 | -11
C[C@@H]1CN([C@H](C)CO)C(=O)c2cc(C#Cc3ccncc3)cnc2O[C@H]1CN(C)CC1CCOCC1 | 100*
C[C@@H]1O[C@@H](O[C@@H]2[C@@H](O)[C@H](O[C@@H]3[C@@H](O)[C@@H](O)[C@H](O[C@H]4[C@H](OC(=O)[C@]56CCC(C)(C)C[C@H]5C5=CCC7[C@@]8(C)C[C@H](O)[C@H](O[C@@H]9O[C@H](C(=O)O)[C@@H](O)[C@H](O)[C@H]9O)[C@@](C)(CO)C8[C@H](O)C[C@@]7(C)[C@]5(C)C[C@H]6O)O[C@@H](CO)[C@@H]4O)O[C@H]3C)OC[C@H]2O)[C@H](O)[C@H](O)[C@H]1O (stereo not given in full) | 99*
COC(=O)CCCCCCC(=O)N/N=C/c1ccc(OC)cc1OC | 8
O=C(CC(Sc1ccc(Cl)cc1)c1ccc(Cl)cc1)C1CC1 (stereo not given) | 53*
Cc1ccc(-c2ccc3c(c2)O[C@H](CN(C)C(=O)C2CCCCC2)[C@@H](C)CN([C@@H](C)CO)S3(=O)=O)cc1 | -13
O=C(O)CCCCCCC(=O)Nc1ccc(C2CC(CSc3nc(-c4ccccc4)c(-c4ccccc4)o3)OC(c3ccccc3)O2)cc1 (stereo not given) | 92*
O=C(CSc1nnc2ccccn12)Nc1c(Cl)cc(Cl)cc1Cl | -9
Cc1cc(I)ccc1NC(=O)CCN1C(=O)c2cccc([N+](=O)[O-])c2C1=O | 6
CCn1c(SCC(=O)Nc2ccc(F)c(Cl)c2)nnc1-c1cccc(C)c1 | 1
Cc1ccc(S(=O)(=O)N(C)C[C@H]2Oc3c(cccc3N(C)C)C(=O)N([C@@H](C)CO)C[C@H]2C)cc1 | 4
N#CC(OC1OC(COC2OCC(OC(=O)/C=C/c3ccc(OC4OC(CO)C(O)C(O)C4O)cc3)C(O)C2O)C(O)C(O)C1O)c1ccccc1 (stereo not given) | 90*
CNC[C@@H]1Oc2ccc(NC(=O)Nc3cccc4ccccc34)cc2CC(=O)N([C@H](C)CO)C[C@@H]1C | 6
O=C(Nc1ccccc1F)N[C@H]1CC[C@@H](CCNC(=O)C2CC2)O[C@H]1CO | -11
O=C(NCSCc1cccc(C(F)(F)F)c1)Nc1ccc(F)c(Cl)c1 | 56*
Cc1ccc(Nc2nc(Oc3ccc(OCc4ccccc4)nn3)nc(N(C)C)n2)cc1 | 4
C[C@@H]1CCCCO[C@H](CN(C)S(=O)(=O)c2cn(C)cn2)[C@@H](C)CN([C@@H](C)CO)C(=O)c2cc(N(C)C)ccc2O1 | -7
C[C@H]1CN([C@@H](C)CO)S(=O)(=O)c2ccc(Br)cc2O[C@H]1CN(C)Cc1ccccc1 | -5
CCCNC(=O)Nc1ccc2c(c1)C(=O)N(C)C[C@@H](OC)[C@@H](C)CN(Cc1cncnc1)[C@H](C)CO2 | 9
O=C(C[C@@H]1CC[C@H](NC(=O)Nc2cc(F)ccc2F)[C@@H](CO)O1)Nc1ccc(-c2ccccc2)cc1 | -9
CSc1nc(N2CCCCC2)c2c(c1C#N)CCCC2 | 63*
COCC#Cc1ccc2c(c1)O[C@H](CN(C)C(=O)c1ccccc1F)[C@H](C)CN([C@H](C)CO)S2(=O)=O | 7
SMILES | PRC2 inh
O=C(CSc1n[nH]c(-c2ccc(Cl)cc2Cl)n1)Nc1cc(C(F)(F)F)ccc1Cl | 9
COCC#Cc1ccc2c(c1)O[C@H](CN(C)S(C)(=O)=O)[C@@H](C)CN([C@H](C)CO)S2(=O)=O | 11
CC(C(=O)Nc1cccc(C(F)(F)F)c1)N(c1ccc(Cl)cc1)S(C)(=O)=O (stereo not given) | -5
COC(=O)CCCCCCC(=O)N/N=C/c1ccc(Oc2ccccc2)cc1 | -3
C[C@@H]1CN([C@H](C)CO)C(=O)CCCn2cc(nn2)CO[C@@H]1CN(C)S(=O)(=O)c1cccc(F)c1 | 8
COc1ccc(NC(=O)CSc2nc3ccccc3c(=O)[nH]2)cc1Cl | -6
CC1(C)CC[C@]2(C(=O)O[C@@H]3O[C@H](CO)[C@@H](O)[C@H](O)[C@H]3O)CC[C@]3(C)C(=CCC4[C@@]5(C)CC[C@H](O[C@@H]6O[C@H](C(=O)O)[C@@H](O[C@@H]7O[C@H](CO)[C@@H](O)[C@H](O)[C@H]7O)[C@H](O)[C@H]6O[C@@H]6O[C@H](CO)[C@@H](O)[C@H](O)[C@H]6O)C(C)(C)C5CC[C@]43C)C2C1 (stereo not given in full) | 11
COc1nc(Nc2ccccc2)nc(OCC(F)(F)F)n1 | -4
C[C@H](CO)N1C[C@H](C)[C@H](CN(C)Cc2ccccc2)Oc2cc(C3=CCCCC3)ccc2S1(=O)=O | 22
C[C@@H]1CN([C@H](C)CO)C(=O)c2cc(NS(=O)(=O)c3cccs3)ccc2O[C@@H]1CN(C)Cc1ccc(-c2ccccc2)cc1 | 54*
O=c1c(O[C@@H]2O[C@H](CO)[C@H](O)[C@H](O)[C@H]2O)c(-c2ccc(O)cc2)oc2cc(O)cc(O)c12 | 5
N#Cc1ccccc1OCCCCSc1ncccn1 | 12
CC1C(=O)C23CC(O)C4C(C)(C(=O)OC5OC(CO)C(O)C(O)C5O)CCCC4(C)C2(O)CCC1C3 (stereo not given) | 0
O=C(N[C@@H]1C=C[C@@H](CC(=O)N2CCc3ccccc3C2)O[C@@H]1CO)C1CC1 | 12
C[C@@H]1O[C@@H](O[C@H]2[C@H](Oc3cc(O)c4c(=O)cc(-c5ccc(O)cc5)oc4c3)O[C@H](CO)[C@@H](O)[C@@H]2O)[C@H](O)[C@H](O)[C@H]1O | -5
Cc1ccc(NC(=O)CSc2nc3ccccc3s2)cc1C | 55*
O=C(CCCCC(=O)N/N=C/c1ccc(-c2cccc(Cl)c2)o1)NO | -1
Cc1ccc(-c2ccc3c(c2)O[C@H](CN(C)Cc2ccc(C(=O)O)cc2)[C@H](C)CN([C@H](C)CO)S3(=O)=O)cc1 | 28
CCCNC(=O)N[C@@H]1CC[C@@H](CC(=O)NCCc2ccccc2)O[C@H]1CO | -14
C[C@H]1CN([C@@H](C)CO)S(=O)(=O)c2ccc(-c3ccccc3)cc2O[C@H]1CN(C)Cc1cccc(F)c1 | 35
CCCCCCCC/C=C/CCCCCCCC(=O)NCCO | -16
O=C(CCCCCCC(=O)Nc1ccccc1O)N/N=C/c1ccc(N(c2ccccc2)c2ccccc2)cc1 | 15
COc1ccc(-c2coc3cc(O[C@@H]4O[C@H](CO)[C@@H](O)[C@H](O)[C@H]4O)cc(O)c3c2=O)cc1 | -18
COc1cc(O)c(OC)c2c1C(=O)CC(c1ccccc1)O2 (stereo not given) | 77*
Cc1ccc(-c2noc(CN(C(=O)c3ccc([N+](=O)[O-])cc3)C(C)C)n2)cc1 | 8
SMILES | PRC2 inh
CC(=O)c1ccc(O[C@@H]2O[C@H](CO)[C@@H](O)[C@H](O)[C@H]2O)c(/C=C/C(C)(C)O)c1 | 5
CC1CCC2(C)C(CC(O)C(O)C2(O)CO)C1(C)CCc1ccoc1 (stereo not given) | -9
CC1OC(Oc2cc(O)c3c(=O)c(OC4OC(CO)C(O)C(O)C4OC4OC(C)C(O)C(O)C4O)c(-c4ccc(O)cc4)oc3c2)C(O)C(O)C1O (stereo not given) | -12
O=C(Nc1ccc(S(=O)(=O)Nc2ncccn2)cc1)c1ccc(-c2ccccc2)cc1 | 28
CO[C@@H]1CN(C)C(=O)c2ccc(NC(=O)c3nc4ccccc4s3)cc2OC[C@H](C)N(Cc2cncnc2)C[C@H]1C | -14
CO[C@H]1CN(C)C(=O)c2ccc(NC(=O)C3CCOCC3)cc2OC[C@@H](C)NC[C@H]1C | 4
COc1cc(-c2oc3cc(O)cc(O)c3c(=O)c2O[C@@H]2O[C@H](CO)[C@@H](O)[C@H](O)[C@H]2O)ccc1O[C@@H]1O[C@H](CO)[C@@H](O)[C@H](O)[C@H]1O | -9
Cc1sc2ncnc(SCC(=O)C(C)(C)C)c2c1C | -2
CN(C)CC(=O)N[C@@H]1CC[C@@H](CC(=O)NCc2ccc(Cl)cc2)O[C@@H]1CO | 0
C[C@@H]1CN([C@@H](C)CO)C(=O)c2cc(C#Cc3ccncc3)cnc2O[C@@H]1CN(C)CC1CCOCC1 | 14
